Values joined by “and” are separate entries in the source; they are usually repeats but may differ in a detail not shown here. Equal entries are not always repeated. The panel holds about 83,000 compounds, 20% with a hit somewhere; the sample as a whole holds those more often.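 Treatment: one concentration, 48 hours, 96-well format. Scoring: percent growth, with anything below 10 considered active.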 Active and inactive are the calls of the source.

This assay deals with MDA-MB-468 breast. The assay is described as follows: NCI-60 one-dose screen, 48 h (100 = growth as untreated, 0 = no growth, -100 = all killed). The following applies: 10 µM unless noted.
As to `O=C(Nc1nc(-c2ccccc2)nc2c1sc(=S)n2-c1ccccc1)C(F)(F)F`, the growth was 105% (inactive).

On to `COc1cc(CCn2nnc3c(NCCCCO)ncnc32)cc(OC)c1`, for which the growth is 93.5% (inactive).

Consider `CCCCCN1C(=O)/C(=c2\sc3n(c2=O)C2C(NN=3)N(CC)C(=O)N2CC)c2ccccc21` (stereo not given), for which the growth is 5.08% (active).

Regarding `CN1CCN(Cc2ccc(NC(=O)c3cncc(C#Cc4cnn5cccnc45)c3)cc2C(F)(F)F)CC1`, the growth is 25.4% (inactive).

As for `CC(Cl)(CCl)CS(=O)(=O)c1ccc(Cl)cc1` (stereo not given), the growth was 104% (inactive).

Turning to `C#CCOc1ccc2ncnc(Nc3cccc(CNC(=O)C=C)c3)c2c1`, the growth is 89.2% [8.25 µM] (inactive).

As to `COc1ccc2c(c1)-c1c(c3cc(OC)ccc3n(CCN(C)C)c1=O)C2=O`, the growth is 46% (inactive).

`O=c1ccccc(-c2ccc(-c3ccco3)cc2)c1O`: the growth was 12.1% (inactive).

Regarding `CCOc1ccccc1-c1cc(-c2cccs2)c(C#N)c(=O)[nH]1`, the growth was 2.06% (active).

For `CC1=CC(=C(c2ccc(N)cc2)c2ccc(N)cc2)C=CC1=N`, the growth is -13.6% (active) and -1.34% (active).

Turning to `CC(C)(C)c1ccc(O)c(Br)c1`, the growth was 70.2% (inactive).

Regarding `Cc1sc2nc3[nH]/c(=C\c4ccc(Cl)cc4)c(=O)n3c(=O)c2c1C`, the growth was 101% (inactive).

Take `Nc1nc(-c2ccccn2)cc(-c2cc(-c3ccccn3)nc(N)n2)n1`: the growth was 98.7% (inactive).

For the compound `COc1ccc(-c2nn(-c3cccc(Cl)c3)cc2-c2cc(-c3ccccc3)[nH]c(=O)c2C#N)cc1`, the growth was 16.4% (inactive).

Regarding `CCN(CC)Cc1cc(Nc2ccnc3cc(Cl)ccc23)ccc1OC`, the growth was 93.6% (inactive).

Take `COc1ccc(C(C#N)=C2C=CC(=NO)C=C2)cc1`: the growth is -7.26% (active).

With `COc1ccc2c(c1)O/C(=C\c1ccc([N+](=O)[O-])o1)C2=O`, the growth is -46.5% (active).

Regarding `CCCCN(C(=O)CC)c1ccccc1`, the growth was 106% (inactive).

For `CN(C)CCCC1(c2ccc(F)cc2)OCc2cc(-c3csc4ccccc34)ccc21` (stereo not given), the growth was -68.5% (active).

Regarding `O=S(=O)(Nc1nccs1)c1ccc(Nc2nc(-c3ccncc3)cs2)cc1`, the growth is 101% (inactive).

Take `C/C(=N\NC(N)=S)C(C)(C)O`: the growth was 26.2% (inactive).

Take `COc1ccc(-c2cn[nH]c2-c2cc(OC)c3c(c2)OCCO3)cc1`: the growth was 5.64% (active).

Take `COc1ccc(/C=N/Nc2nc3ccccc3s2)cc1`: the growth was 84.8% (inactive).

Take `O=c1oc2ccc(F)cc2c(=O)n1-c1ccc(I)cc1F`: the growth was -1.22% (active).

On to `CCc1nn2c(-c3ccccc3)c(-c3cc(OC)c(OC)c(OC)c3)nc2s1`, for which the growth was 66% (inactive).

For the compound `CCN1CCCC(N2c3ccccc3Sc3ccccc32)C1` (stereo not given), the growth was 116% (inactive).

As to `Nc1c(C(=O)c2ccccc2)nnc2ncnn12`, the growth is 99.7% (inactive).

As to `Fc1ccc(NCc2cn(-c3ccccc3)nc2-c2ccc(OCc3ccccc3)cc2)cc1Cl`, the growth is 119% (inactive).

Take `CCN(CC)Cc1cc(Nc2cc(C(F)(F)F)c(C#N)c3nc4ccccc4n23)ccc1O`: the growth is -0.969% (active).

Regarding `CCCCNC(=O)Oc1ccc(/C(=C(\C)c2ccc(Cl)cc2)c2ccc(OCCN3CCCCC3)cc2)cc1`, the growth was 62.9% (inactive).

As for `CCOC(=O)C(NC(=O)C(Cl)Cl)C(O)c1ccccc1` (stereo not given), the growth was 102% (inactive).

On to `O=C1/C(=C/c2ccc(Cl)c(Cl)c2)CN(C(=O)CCN2CCC(=NO)CC2)C/C1=C\c1ccc(Cl)c(Cl)c1`, for which the growth was -72.3% (active).

Regarding `COc1ccc(C(=O)/C=C/c2sc(Cl)nc2Cl)cc1`, the growth was -13.8% (active).

For the compound `O=C(Nc1cccc(-n2cc(-c3ccncc3)c(-c3ccc(O)c(Cl)c3)n2)c1)c1cccc(C(F)(F)F)c1`, the growth was 34.3% (inactive).

As to `O=C(Cn1c[n+](CC(=O)c2ccc([N+](=O)[O-])cc2)c2ccccc21)Nc1cccc2cccnc12`, the growth was 9.02% (active).

On to `C=CCSc1ccc2c(c1)C(N1CCNCC1)=Nc1ccccc1O2`, for which the growth is 27.8% [8.25 µM] (inactive).

`CNC(=O)c1cc(Oc2ccc3nc(NC(=O)Nc4ccc(Cl)c(Cl)c4)sc3c2)ccn1`: the growth is 68.3% (inactive).

Take `O=C(COc1ccc(/C=C2\C(=O)Nc3ccc(F)cc32)cc1)Nc1ccccc1`: the growth was 98.5% (inactive).

`CC(C)(C)OC(=O)NCCc1ccc(N=C=S)cc1`: the growth was 60.6% (inactive).

On to `COc1cc(C2CC(C3C(=O)N(C)C(=O)N(C)C3=O)=NN2C=O)cc(OC)c1OC` (stereo not given), for which the growth is 103% (inactive).

Source of the values: PubChem BioAssay (NCI).
